Test results taken from the supplement of paper PMC8728848.
Shown is part of a subset that was picked to be rich in the strongest signals.

Assays:
Assay in all cases: glycan array binding signal (z-score within array); higher = stronger binding
Conditions in all cases: glycan notation: IUPAC condensed, linker removed
[1] = biological target: Fuc(a1-2)Gal(b1-3)GlcNAc(b1-3)[Neu5Ac(a2-6)Gal(b1-4)GlcNAc(b1-6)]Gal(b1-4)Glc
Procedure, shortened: (§1)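 From the Consortium for Functional Glycomics database, 3228 arrays were curated, keeping only those whose protein sequence was available. Binding is given as a within-array Z-score averaged across arrays sharing a protein sequence and across linkers. Negative Z-scores can be read as non-binding.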

[2] = biological target: Fuc(a1-3)[Gal(b1-4)]GlcNAc(b1-6)GalNAc
Procedure, shortened: as §1

[3] = biological target: Gal(a1-2)Gal
Procedure, shortened: as §1

[4] = biological target: Gal(a1-3)Gal(b1-3)GlcNAc(b1-6)GalNAc
Procedure, shortened: as §1

[5] = biological target: Gal(a1-3)Gal(b1-3)[Fuc(a1-4)]GlcNAc(b1-2)Man(a1-3)[Gal(a1-3)Gal(b1-3)[Fuc(a1-4)]GlcNAc(b1-2)Man(a1-6)]Man(b1-4)GlcNAc(b1-4)GlcNAc
Procedure, shortened: as §1

[6] = biological target: Gal(a1-3)[Gal(a1-4)]Gal(b1-4)GlcNAc
Procedure, shortened: as §1

[7] = biological target: Gal(a1-4)Gal(b1-4)Glc
Procedure, shortened: as §1

[8] = biological target: Gal(b1-3)GlcNAc(b1-2)Man(a1-3)[GlcNAc(b1-4)][Gal(b1-3)GlcNAc(b1-2)Man(a1-6)]Man(b1-4)GlcNAc(b1-4)GlcNAc
Procedure, shortened: as §1

[9] = biological target: Gal(b1-3)GlcNAc6S
Procedure, shortened: as §1

[10] = biological target: Gal(b1-4)GlcNAc(b1-3)Gal(b1-4)GlcNAc(b1-2)[Gal(b1-4)GlcNAc(b1-3)Gal(b1-4)GlcNAc(b1-6)]Man(a1-6)[Gal(b1-4)GlcNAc(b1-3)Gal(b1-4)GlcNAc(b1-2)Man(a1-3)]Man(b1-4)GlcNAc(b1-4)[Fuc(a1-6)]GlcNAc
Procedure, shortened: as §1

[11] = biological target: Gal(b1-4)GlcNAc(b1-3)Gal(b1-4)GlcNAc(b1-3)Gal(b1-4)GlcNAc(b1-2)[Gal(b1-4)GlcNAc(b1-3)Gal(b1-4)GlcNAc(b1-3)Gal(b1-4)GlcNAc(b1-6)]Man(a1-6)[Gal(b1-4)GlcNAc(b1-3)Gal(b1-4)GlcNAc(b1-3)Gal(b1-4)GlcNAc(b1-2)Man(a1-3)]Man(b1-4)GlcNAc(b1-4)[Fuc(a1-6)]GlcNAc
Procedure, shortened: as §1

[12] = biological target: Gal(b1-4)GlcNAc(b1-3)Gal(b1-4)GlcNAc(b1-3)Gal(b1-4)GlcNAc(b1-3)Gal(b1-4)GlcNAc(b1-3)Gal(b1-4)GlcNAc(b1-2)Man(a1-3)[Gal(b1-4)GlcNAc(b1-3)Gal(b1-4)GlcNAc(b1-3)Gal(b1-4)GlcNAc(b1-3)Gal(b1-4)GlcNAc(b1-3)Gal(b1-4)GlcNAc(b1-2)Man(a1-6)]Man(b1-4)GlcNAc(b1-4)GlcNAc
Procedure, shortened: as §1

[13] = biological target: Gal(b1-4)GlcNAc(b1-3)Gal(b1-4)GlcNAc(b1-3)Gal(b1-4)GlcNAc(b1-3)Gal(b1-4)GlcNAc(b1-3)Gal(b1-4)GlcNAc(b1-2)Man(a1-3)[Gal(b1-4)GlcNAc(b1-3)Gal(b1-4)GlcNAc(b1-3)Gal(b1-4)GlcNAc(b1-3)Gal(b1-4)GlcNAc(b1-3)Gal(b1-4)GlcNAc(b1-2)Man(a1-6)]Man(b1-4)GlcNAc(b1-4)[Fuc(a1-6)]GlcNAc
Procedure, shortened: as §1

[14] = biological target: Gal(b1-4)GlcNAc(b1-3)Gal(b1-4)GlcNAc(b1-3)Gal(b1-4)GlcNAc(b1-3)Gal(b1-4)GlcNAc(b1-3)Gal(b1-4)GlcNAc(b1-3)Gal(b1-4)GlcNAc(b1-2)Man(a1-3)[Gal(b1-4)GlcNAc(b1-3)Gal(b1-4)GlcNAc(b1-3)Gal(b1-4)GlcNAc(b1-3)Gal(b1-4)GlcNAc(b1-3)Gal(b1-4)GlcNAc(b1-3)Gal(b1-4)GlcNAc(b1-2)Man(a1-6)]Man(b1-4)GlcNAc(b1-4)GlcNAc
Procedure, shortened: as §1

[15] = biological target: Gal(b1-4)GlcNAc(b1-3)[Gal(b1-4)GlcNAc(b1-6)]Gal(b1-4)GlcNAc
Procedure, shortened: as §1

[16] = biological target: Gal(b1-4)GlcNAc6P
Procedure, shortened: as §1

[17] = biological target: Gal6P(b1-4)GlcNAc
Procedure, shortened: as §1

[18] = biological target: GalNAc(a1-3)Gal
Procedure, shortened: as §1

[19] = biological target: GalNAc(b1-3)GlcNAc
Procedure, shortened: as §1

[20] = biological target: GalNAc6S(b1-4)GlcNAc
Procedure, shortened: as §1

[21] = biological target: GlcA(b1-6)Gal
Procedure, shortened: as §1

[22] = biological target: GlcNAc(a1-4)Gal(b1-4)GlcNAc(b1-3)Gal(b1-4)Glc
Procedure, shortened: as §1

[23] = biological target: GlcNAc(b1-2)Man(a1-3)[GlcNAc(b1-4)][GlcNAc(b1-2)Man(a1-6)]Man(b1-4)GlcNAc(b1-4)[Fuc(a1-6)]GlcNAc
Procedure, shortened: as §1

[24] = biological target: GlcNAc(b1-3)Gal
Procedure, shortened: as §1

[25] = biological target: GlcNAc(b1-3)Gal(b1-4)GlcNAc(b1-3)Gal(b1-4)GlcNAc(b1-3)Gal(b1-4)GlcNAc(b1-3)Gal(b1-4)GlcNAc(b1-2)Man(a1-3)[GlcNAc(b1-3)Gal(b1-4)GlcNAc(b1-3)Gal(b1-4)GlcNAc(b1-3)Gal(b1-4)GlcNAc(b1-3)Gal(b1-4)GlcNAc(b1-2)Man(a1-6)]Man(b1-4)GlcNAc(b1-4)[Fuc(a1-6)]GlcNAc
Procedure, shortened: as §1

[26] = biological target: GlcNAc(b1-3)Gal(b1-4)GlcNAc(b1-3)GalNAc
Procedure, shortened: as §1

[27] = biological target: Man(a1-3)[Man(a1-6)]Man(a1-6)[Man(a1-3)]Man(b1-4)GlcNAc(b1-4)GlcNAc
Procedure, shortened: as §1

[28] = biological target: Neu5Ac(a2-3)Gal(b1-3)GlcNAc(b1-3)GalNAc
Procedure, shortened: as §1

[29] = biological target: Neu5Ac(a2-3)Gal(b1-3)[Fuc(a1-4)]GlcNAc(b1-3)Gal(b1-4)[Fuc(a1-3)]GlcNAc
Procedure, shortened: as §1

[30] = biological target: Neu5Ac(a2-3)Gal(b1-3)]Neu5Ac(a2-3)Gal(b1-4)]GlcNAc
Procedure, shortened: as §1

[31] = biological target: Neu5Ac(a2-3)Gal(b1-4)GlcNAc(b1-2)[Neu5Ac(a2-3)Gal(b1-4)GlcNAc(b1-4)]Man(a1-3)[GlcNAc(b1-4)][Neu5Ac(a2-3)Gal(b1-4)GlcNAc(b1-2)[Neu5Ac(a2-3)Gal(b1-4)GlcNAc(b1-6)]Man(a1-6)]Man(b1-4)GlcNAc(b1-4)GlcNAc
Procedure, shortened: as §1

[32] = biological target: Neu5Ac(a2-3)Gal(b1-4)[Fuc(a1-3)]GlcNAc(b1-6)[Gal(b1-3)]GalNAc
Procedure, shortened: as §1

[33] = biological target: Neu5Ac(a2-3)[GalNAc(b1-4)]Gal(b1-4)GlcNAc(b1-3)GalNAc
Procedure, shortened: as §1

[34] = biological target: Neu5Ac(a2-6)Gal(b1-4)GlcNAc(b1-2)Man(a1-3)Man(b1-4)GlcNAc(b1-4)GlcNAc
Procedure, shortened: as §1

[35] = biological target: Neu5Ac(a2-6)Gal(b1-4)GlcNAc(b1-3)[Neu5Ac(a2-6)Gal(b1-4)GlcNAc(b1-6)]GalNAc
Procedure, shortened: as §1

[36] = biological target: Neu5Ac(a2-8)Neu5Gc(a2-3)Gal(b1-4)GlcNAc
Procedure, shortened: as §1

[37] = biological target: Neu5Ac9Ac(a2-3)Gal(b1-4)GlcNAc
Procedure, shortened: as §1

B1: PX9961J-bvu-499-24-499 (Bacteroides vulgatus) (protein)
chain: LNTDPSTAVPSDDAIKNIDDAQVALNGIYRLASAHSYYGDNYLYYADCRGEDVQARINKGAGRRVSPYYFFDVTADDNFNITLVWNQPYKVIHQANSLIEKLDAGNAGNARPEEVARIKSEALAMRGLALFDLTRLFGMPYTLDNGASLGVPIEIQTTLEDHAPERNTVAQCYEQVLKDLNDALGGLTKEKHDAYMNYWSVKALLSRVYLYMNDNENALKCAEEVINDNGGIYRLFTHDEYPSVWGKDFNSESLFEFYFTMSEPSGGSGGEGAPMVYADNVKDWNNLILTKAYLDLLNEDPEDVRHVFPHLPENAVADTLPVAAKGQPKYLIKYPGKSGSVTDAVSTVNPQDNDLCILRLSEVYLNAAEAAFKIGNTEKALTYLNAIVTRANPAKSVTSADLSLERILKERRKELVGEGHAFFDYMRNGKSVDRSGGWHLTMPEDARVIAPSDPRVALPIPQTEIDANPNIVQNPR
glycan array binding signal (z-score) [1]: -0.281 | glycan array binding signal (z-score) [2]: -0.674 | glycan array binding signal (z-score) [3]: -0.036 | glycan array binding signal (z-score) [4]: 1.19 | glycan array binding signal (z-score) [5]: 2.95 | glycan array binding signal (z-score) [6]: 3.12 | glycan array binding signal (z-score) [7]: -0.223 | glycan array binding signal (z-score) [8]: 2.45 | glycan array binding signal (z-score) [9]: -0.142 | glycan array binding signal (z-score) [10]: 3.83 | glycan array binding signal (z-score) [11]: 0.849 | glycan array binding signal (z-score) [12]: 4.09 | glycan array binding signal (z-score) [13]: 2.67 | glycan array binding signal (z-score) [14]: 0.326 | glycan array binding signal (z-score) [15]: -0.048 | glycan array binding signal (z-score) [16]: 0.028 | glycan array binding signal (z-score) [17]: -0.613 | glycan array binding signal (z-score) [18]: 2.34 | glycan array binding signal (z-score) [19]: 0.212 | glycan array binding signal (z-score) [20]: 2.75 | glycan array binding signal (z-score) [21]: 0.034 | glycan array binding signal (z-score) [22]: 0.01 | glycan array binding signal (z-score) [23]: -0.709 | glycan array binding signal (z-score) [24]: -0.109 | glycan array binding signal (z-score) [25]: 2.84 | glycan array binding signal (z-score) [26]: 0.1 | glycan array binding signal (z-score) [27]: -0.181 | glycan array binding signal (z-score) [28]: 0.006 | glycan array binding signal (z-score) [29]: -0.506 | glycan array binding signal (z-score) [30]: 0.358 | glycan array binding signal (z-score) [31]: -0.208 | glycan array binding signal (z-score) [32]: -0.279 | glycan array binding signal (z-score) [33]: -0.342 | glycan array binding signal (z-score) [34]: 0.368 | glycan array binding signal (z-score) [35]: -0.732 | glycan array binding signal (z-score) [36]: 19 | glycan array binding signal (z-score) [37]: -0.319
